Calls of active or inactive are those of the source. The rule behind the calls is not given here.
system: HIV-1 nucleocapsid protein NCp7 (binding to TG oligonucleotide); assay: HIV Nucleocapsid (AID 346); conditions: HIV-1 NC / fluorescein-TGTGTGTG probe, fluorescence polarization;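 note: potency is for inhibitors that block NC binding and lower polarization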
How it was run: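 HIV-1 NC (100 nM) binding to fluorescein-labelled ssDNA TG4xF (10 nM) in Hepes pH 7.5, 250mM NaCl, 1uM ZnCl2, TCEP and 2-mercaptoethanol; compounds pin-transferred, 1 hr room temperature, fluorescence polarization read on CCD imager.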
Potency is the fitted concentration of half-maximal effect.

Compound | Potency
COc1ccc(Oc2ncc3nc(C)c(=O)n(CCc4ccccc4)c3n2)cc1 | > 20 µM (inactive)
COC(=O)N1CCC2(CC1)CN(C(=O)Nc1ccc(OC)cc1)C2 | > 20 µM (inactive)
Cc1noc(C)c1-c1cc(N(C)Cc2ccco2)ncn1 | > 20 µM (inactive)
COCCn1c(=O)c(-c2cccc(C#N)c2)nc2cnc(OCc3ccccc3)nc21 | > 20 µM (inactive)
Cc1noc(C)c1-c1nccc(NC2CC2)n1 | > 20 µM (inactive)
COc1cccc(Cn2c(=O)c(-c3ccc(Cl)cc3)nc3cncnc32)c1 | > 20 µM (inactive)
COc1ccccc1-c1nc(NCc2ccccc2)c2ccccc2n1 | > 20 µM (inactive)
COc1cccc(Cn2c(=O)c(-c3cn(C)c4ccccc34)nc3cnc(N4CCNCC4)nc32)c1 | > 20 µM (inactive)
COc1ncc2nc(CCc3ccccc3)c(=O)n(C3CC3)c2n1 | > 20 µM (inactive)
CN1CCN(c2ncc3nc(-c4cc(F)cc(F)c4)c(=O)n(C4CC4)c3n2)CC1 | > 20 µM (inactive)
Cn1cccc1C(=O)N1CCC2(CC1)CN(c1ccccn1)C2 | > 20 µM (inactive)
Cc1nc2cnc(N3CCNCC3)nc2n(-c2ccccc2)c1=O | > 20 µM (inactive)
Cc1cnc(CNc2ncncc2-c2cccc(C#N)c2)cn1 | > 20 µM (inactive)
CN(Cc1ccco1)c1cc(-c2cccc(NS(C)(=O)=O)c2)ncn1 | > 20 µM (inactive)
COc1ccc(Oc2ncc3nc(C)c(=O)n(C4CC4)c3n2)cc1 | > 20 µM (inactive)
COc1ccc(C(=O)N2CCC3(CCCN(Cc4ccncc4)C3)CC2)cc1 | > 20 µM (inactive)
COc1cccc(-c2nc(Nc3ccncc3)c3ccccc3n2)c1 | > 20 µM (inactive)
COc1ccc(CNc2cc(-c3cccc(C#N)c3)ncn2)c(OC)c1 | > 20 µM (inactive)
Cc1nc2cnc(Nc3ccccc3)nc2n(Cc2cccs2)c1=O | > 20 µM (inactive)
O=c1c(-c2cc(F)cc(F)c2)nc2cnc(N3CCOCC3)nc2n1C[C@H]1CCCO1 | > 20 µM (inactive)

Compound | Potency
Cc1noc(C)c1-c1nc(NCc2cccnc2)c2ccccc2n1 | > 20 µM (inactive)
COc1ccc(C(=O)N2CCC3(CCCN(c4ccccc4)C3)CC2)cc1 | > 20 µM (inactive)
O=C(c1ccncc1)N1CCC2(CCCN(c3ccccn3)C2)CC1 | > 20 µM (inactive)
COCCn1c(=O)c(-c2cn(C)c3ccccc23)nc2cnc(N3CCOCC3)nc21 | > 20 µM (inactive)
COc1ccccc1CNc1ncncc1-c1ccc(N(C)C)cc1 | > 20 µM (inactive)
COc1cccc(Cn2c(=O)c(-c3cccc(C#N)c3)nc3cnc(Nc4ccccc4)nc32)c1 | 0.198 µM (active)
CN1CCCC2(CCN(S(=O)(=O)c3ccccc3)CC2)C1 | > 20 µM (inactive)
COc1cccc(Nc2ncc3nc(-c4cccs4)c(=O)n(-c4ccccc4)c3n2)c1 | 6.57 µM (active)
COc1ccc(-c2nc3cnc(N(C)C)nc3n(CCc3ccccc3)c2=O)cc1 | > 4 µM (inactive)
c1ccc(CNc2nc(-c3ccc4c(c3)OCO4)nc3ccccc23)cc1 | > 20 µM (inactive)
Cc1cnc(CNc2cc(-c3ccc(C(=O)N(C)C)cc3)ncn2)cn1 | > 20 µM (inactive)
CNc1cc(-c2c(C)noc2C)ncn1 | > 20 µM (inactive)
Cc1noc(C)c1C(=O)N1CCC[C@@]2(CCN(C(=O)Nc3cccc(F)c3)C2)C1 | > 20 µM (inactive)
Clc1ccccc1-c1ccc2ncnc(NCc3cccnc3)c2c1 | > 20 µM (inactive)
O=S(=O)(c1ccccc1)N1CCC2(CC1)CN(Cc1nccs1)C2 | > 20 µM (inactive)
c1ccc(CNc2ccnc(-c3cccnc3)n2)cc1 | > 20 µM (inactive)
Cc1noc(C)c1-c1cc(NCCN2CCOCC2)ncn1 | > 20 µM (inactive)
CNc1cc(-c2ccccc2CN(C)C)ncn1 | > 20 µM (inactive)
CN(Cc1ccco1)c1ncncc1-c1ccoc1 | > 20 µM (inactive)
Cc1nc2cnc(Oc3ccccc3)nc2n(CCc2ccccc2)c1=O | > 20 µM (inactive)
